Shown are actives, neighbours in structure and some others; about 4.1% of the full set was active somewhere.
IDE cell inh: human IDE inhibitors in live cells, primary screen, fluorescence polarization, HEK cells, FAbetaB substrate; Insulin-degrading enzyme (Homo sapiens), P14735; FAbetaB cleavage; inhibition, % at 5.59 µM; 0.41% of 320,000 active;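 active = percent inhibition above the average of all tested compounds plus 3 SD, set per screening campaign, cut at about 16% in these data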;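 also: IDE supplied by intact live HEK cells; FP after avidin binding of uncleaved biotin substrate so inhibition keeps polarization high; 0% = DMSO wells and 100% = 60 µM reference IDE inhibitor Ii1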
Target sequence (P14735 whole entry, looked up): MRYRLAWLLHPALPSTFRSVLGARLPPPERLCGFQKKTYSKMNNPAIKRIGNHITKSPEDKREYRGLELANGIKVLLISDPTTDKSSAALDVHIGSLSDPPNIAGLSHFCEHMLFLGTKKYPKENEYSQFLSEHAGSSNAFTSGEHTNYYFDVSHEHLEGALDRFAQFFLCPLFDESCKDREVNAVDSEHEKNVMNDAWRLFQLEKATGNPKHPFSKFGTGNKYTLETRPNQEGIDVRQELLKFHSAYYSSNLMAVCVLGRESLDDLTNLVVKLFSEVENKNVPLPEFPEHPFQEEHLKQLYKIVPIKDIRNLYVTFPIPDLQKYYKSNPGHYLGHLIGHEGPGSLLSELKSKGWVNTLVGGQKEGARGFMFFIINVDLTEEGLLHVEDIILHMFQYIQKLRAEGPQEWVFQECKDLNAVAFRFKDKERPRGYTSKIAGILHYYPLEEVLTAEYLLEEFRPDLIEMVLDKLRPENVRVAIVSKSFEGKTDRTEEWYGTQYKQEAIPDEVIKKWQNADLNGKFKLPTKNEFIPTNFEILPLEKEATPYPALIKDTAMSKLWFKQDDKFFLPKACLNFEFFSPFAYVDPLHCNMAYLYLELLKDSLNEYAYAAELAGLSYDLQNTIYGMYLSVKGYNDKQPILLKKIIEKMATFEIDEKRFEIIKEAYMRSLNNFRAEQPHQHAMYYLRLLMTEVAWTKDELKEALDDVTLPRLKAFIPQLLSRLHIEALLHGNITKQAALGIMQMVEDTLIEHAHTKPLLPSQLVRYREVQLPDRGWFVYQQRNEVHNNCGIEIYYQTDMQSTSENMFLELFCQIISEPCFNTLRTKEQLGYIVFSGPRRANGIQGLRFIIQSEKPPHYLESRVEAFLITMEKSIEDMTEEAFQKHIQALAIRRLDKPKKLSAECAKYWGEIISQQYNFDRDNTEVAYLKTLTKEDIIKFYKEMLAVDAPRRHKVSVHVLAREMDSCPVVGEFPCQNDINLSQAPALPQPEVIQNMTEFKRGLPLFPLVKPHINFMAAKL
PolyA inhibitor: polyadenylation inhibitors in yeast reporter cells, primary screen, luminescence, S. cerevisiae; S. cerevisiae SKY197-pL101 polyadenylation reporter, beta-gal luminescence; efflux-impaired pdr1/pdr3 knockout yeast; score 100 = 6 SD above DMSO; activity score, % at 12 µM; 0.02% of 300,000 active;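 active = lowest replicate activity score at least 50, where 100 means six control SD above control mean; inconclusive = lowest score under 50 but half or more replicates reach 50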;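 also: yeast exposed to compound for 9 h at 30 °C; higher score means more reporter readthrough which indicates perturbed polyadenylation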
CaV13 FRET inh: Disruptors of the CACNA1D IQ motif to Ca2+-dependent inactivation inhibitor domain association, primary screening, Förster resonance energy transfer in intact living …; HEK cells, CFP/YFP FRET ICDI-IQ, plate reader, 10 min; percent FRET-ratio fall versus neutral wells; inhibition, % at 12.3 µM; 0.098% of 340,000 active; AID 743397;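 active = mean replicate inhibition of at least 30% and at least 1% of replicates passing that level; inconclusive = only one of the two criteria is met; inactive = neither criterion is met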;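 also: 0% = median of the neutral control wells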
ALR inh: inhibitors of human ALR sulfhydryl oxidase, primary screen, biochemical, H2O2 detection, HRP-luminol luminescence, single point. FAD-linked sulfhydryl oxidase ALR (Homo sapiens), P55789. purified ALR, DTT oxidation. inhibition, % (concentration not given with the values). 3.8% of 290,000 active;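 active = mean replicate inhibition above about 79%, with every replicate also reaching it, limit read from the data; inconclusive = only one of the two criteria met; inactive = mean below limit and not every replicate reaching it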
IDE act: human IDE activators in live cells, primary screen, fluorescence polarization, HEK cells, FAbeta-B substrate. FAbeta-B cleavage; 0% vehicle, 100% cell-free pure enzyme wells. AID 493087, 2011. 0.073% of 340,000 active. activation, % at 5.96 µM;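 active = activation above the mean of all tested compounds plus 3 SD, set per screening campaign, cut at about 17% in these data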
PfM18AAP inh: PfM18AAP inhibitors, malaria aminopeptidase, primary screen, biochemical, QFRET, recombinant enzyme; 1.2% of 290,000 active; H-Glu-NHMec fluorogenic cleavage; inhibition, % at 7.35 µM; M18 aspartyl aminopeptidase (Plasmodium falciparum 3D7);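 active = inhibition above the campaign mean inhibition over all tested compounds plus 3 SD, cut at about 28% in these data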;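 also: 0% = plate median of test compound wells and 100% = 2 mM ZnCl2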
* hit, by the source's call; ? = inconclusive; / = no result shown.

SMILES	IDE cell inh	PolyA inhibitor	CaV13 FRET inh	ALR inh	IDE act	PfM18AAP inh
N=C(N)SCc1ccc(Cl)cc1Cl	1.5	-2.2	-3.0	99.1*	3.4	-3.3
Cc1cc(NC(=O)CSc2nc(=O)n(CCCN(C)C)c3c2CCCC3)no1	-2.7	8.8	-4.1	-46.0	-0.5	/
CCCNC(=O)CS(=O)Cc1nc(-c2ccc(OC)cc2)oc1C (stereo unspecified)	0.9	19.6	-2.2	99.3*	-1.2	-3.8
CS(=O)(=O)c1cccc(OCCCN2CCC(C(O)(c3ccccc3)c3ccccc3)CC2)c1	/	/	-7.5	/	/	/
CC1(C)Cc2c(sc3ncnc(N)c23)CO1	9.4	14.3	-8.5	-7.4	6.3	13.6
O=C(c1ccc(CS(=O)(=O)c2ccc(Br)cc2)o1)N1CCCCCC1	0.6	-27.7	?	-29.7	-3.0	-0.9
Cc1ccc(-c2nc3ncccn3c2NC2CCCCC2)o1	-0.5	1.2	-4.1	98.7*	1.4	-5.1
O=C(O)CCn1c(-c2ccccc2)cc2c1CCCC2=O	-1.4	-3.6	-5.1	-18.4	6.5	28.5*
O=C1CCC(C(=O)OCC(=O)Nc2ccc(Cl)cc2C(F)(F)F)=NN1	-1.2	/	-6.1	/	4.9	/
Cc1ccc(C2C3CSCC=C3C(C#N)=C(N)C2(C#N)C#N)cc1 (stereo unspecified)	1.9	-44.9	-9.3	93.4*	-9.0	9.2
Cc1ccc2c(CC(=O)Nc3sccc3C(N)=O)coc2c1	8.1	5.6	-0.7	85.5*	-3.6	1.5
CCn1c(SCC(=O)Nc2ccc(NC(C)=O)cc2)nnc1C1CC1	1.7	-6.1	-4.4	-10.3	-8.6	2.9
O=C1OCC(CO)(CO)N=C1NNc1ccccc1Cl	-5.1	-13.1	-5.9	99.4*	-3.6	6.7
Cc1ccccc1CN1C2=NCCN2c2ccccc21	1.3	9.4	-4.5	98.8*	4.3	-5.6
CC1(C)CC(=O)C2=C(C1)Nc1ccccc1NC2c1ccc(F)c(F)c1 (stereo unspecified)	1.5	-7.1	-4.2	98.7*	1.3	6.0
CCN(CC)S(=O)(=O)c1cc(NC(=O)CSc2nc3c(cc2C#N)C(=O)CC(C)(C)C3)ccc1C	6.3	2.5	-7.0	98.7*	-4.0	2.7
O=C(NNc1c2ccccc2nc2ccccc12)C12CC3CC(CC(C3)C1)C2	0.1	-0.4	-18.2	/	-3.1	2.9
CCN1CCN(CCCNC(=O)c2ccc3c(c2)N(Cc2ccc(C)cc2)CCS3)CC1	8.5	5.8	/	99.3*	-0.6	1.8
Cc1ccc(S(=O)(=O)Nc2c(O)ccc3ccccc23)cc1	3.6	-0.3	/	88.4*	/	/
Cc1c(Cl)cccc1NC(=S)Nc1ccc2[nH]c(=O)[nH]c2c1	7.3	-15.0	-5.7	94.9*	0.8	8.0
CCc1cccc(NC(=O)CSC2=NS(=O)(=O)c3ccccc32)c1	2.4	-11.8	-6.5	98.7*	-2.0	-0.2
CN(Cc1ccccc1)S(=O)(=O)c1cccc2nsnc12	10.3	-13.5	-2.4	0.2	5.5	-0.6
O=C(/C=C/c1ccc(OC2CSC2)cc1)c1ccccc1	-2.3	10.3	/	82.9*	-1.6	-0.1
COc1ccccc1NS(=O)(=O)c1cccc(C(=O)NCC(c2cccs2)N(C)C)c1 (stereo unspecified)	/	/	-5.7	/	7.0	/
CCOC(=O)C1C(=O)CC(C)(O)C(C(=O)OCC)C1c1ccc(F)cc1 (stereo unspecified)	1.2	1.2	-9.3	-3.2	-5.9	7.0
SMILES	IDE cell inh	PolyA inhibitor	CaV13 FRET inh	ALR inh	IDE act	PfM18AAP inh
O=C(O)c1cc(-c2ccc(/C=c3\sc4nc5ccc(Br)cc5n4c3=O)o2)ccc1Cl	1.2	-19.4	/	92.8*	/	20.1
CCC(=O)/C=C1\Sc2ccc(OC)cc2N1CCO	0.9	5.0	-6.5	/	-4.6	29.5*
FC(F)(F)C(F)(F)c1nnc2ccc(-n3ccnc3)nn12	0.1	21.3	-6.1	-4.1	0.4	-0.7
CCCCn1c(N)c(N(CC(C)C)C(=O)CCNC(=O)c2ccc([N+](=O)[O-])cc2)c(=O)[nH]c1=O	/	/	-4.3	/	-1.1	/
CCCCOc1ccc(CSC2=NCCN2)cc1[N+](=O)[O-]	1.1	13.1	-5.2	99.7*	4.8	2.4
Cc1nn2c(NCCOCCO)c3c(nc2c1-c1ccccc1)CCCC3	2.6	-2.6	/	86.4*	-2.3	0.6
O=C(O[C@@H]1Cc2c(O)cc(O)cc2O[C@@H]1c1cc(O)c(O)c(O)c1)c1cc(O)c(O)c(O)c1	/	9.0	/	/	/	64.1*
Cc1cc(C)cc(C(=O)NCC(=O)OCC(=O)NCc2ccco2)c1	3.1	-6.9	-6.5	-0.4	-5.7	31.5*
FC(F)(F)c1cc(Cl)c2nc(-c3ccco3)c(Cc3ccccc3C(F)(F)F)n2c1	/	/	-6.4	/	/	/
CC(=O)N1c2ccccc2[C@@H](C)[C@@H]1C	1.4	/	-6.0	-7.3	3.4	/
Cc1nc2c(OCCC3CCCCC3)cccn2c1N(C)C(=O)CCC1CCCC1	/	/	-3.7	/	/	/
COc1cc(OC)cc(C(=O)N2CCN(Cc3ccccc3Br)CC2)c1	-3.8	-9.7	-4.2	-15.5	1.6	3.4
Cc1nc2ccc(S(=O)(=O)N(C)CC(=O)NCc3ccc(N(C)C)cc3)cc2s1	2.8	-6.4	-2.5	84.7*	-8.2	10.2
Cc1nc(-c2cccnc2)sc1C(=O)Nc1ccc(C(F)(F)F)cc1	-1.6	-4.1	/	-2.3	-5.2	5.8
Cc1c(O)nc(SC2CC(=O)N(c3cc(Cl)cc(Cl)c3)C2=O)[nH]c1=O (stereo unspecified)	2.3	-2.4	-3.9	-2.3	1.6	/
S=c1[nH]ncn1/N=C/c1cccc(Oc2ccccc2)c1	2.2	-71.2	-4.7	98.8*	-2.6	22.9
O=C(O)c1ccccc1C(=O)N1CCN(Cc2ccc3c(c2)OCO3)CC1	/	-5.4	-17.3	/	4.5	28.6*
O=Cc1c(N2CCN(c3ccccc3)CC2)nc2ccccn2c1=O	-4.5	5.7	-2.7	98.6*	0.5	-3.5
O=C(OCc1c(F)cccc1Cl)c1cccc(S(=O)(=O)N2CCOCC2)c1	-1.3	/	-3.1	/	3.5	/
Cc1ccc2[nH]cc(/C=C/c3cc[n+](C)cc3)c2c1	/	-13.3	-94.0	98.3*	-15.3	11.1
Cc1cc(/C=N/NC(N)=S)c(C)n1-c1ccc(Br)cc1	11.4	-7.6	-2.1	41.0	-6.4	21.5

Bioassay records deposited in PubChem by several laboratories.
